According to PubChem BioAssay (NCATS):
“And” between values parts separate entries of the source, which are not always exact repeats. Identical values can stand only once. Inconclusive results are not listed. Entries that show only a call come without a potency. Unmarked numbers belong to inactive results. The source made the active and inactive calls. Calls come from the whole dose curve; as a rule, active = well fitted curve in the direction sought with a large enough effect; inconclusive = small, poorly fitted or top-dose-only effect, or another doubt; inactive = no such curve, though single readings can be large; an effect the other way counts as inactive or inconclusive.

Experiments:
[1] = molecular target: Cellular tumor antigen p53 (Homo sapiens) (UniProt P04637); assay: Primary qHTS for small molecule compounds that upregulate eGFP-tagged delta133p53alpha (in N-terminal) cells. (AID 2060322); conditions: NCI-H358 eGFP-delta133p53alpha fluorescence, 24 h; activation: active compounds read high; note: nearly all actives have a fitted effect of over 75% in size; note: potency is the fitted concentration of half-maximal effect; for activation: series mostly up to about 56 µM
In short: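 NCI-H358 cells pre-induced 24 h with 10 ng/ml doxycycline to express N-terminal eGFP-delta133p53alpha, then dosed 24 h at 37C without doxycycline; fixed, Hoechst-stained, GFP intensity by laser scanning cytometry, normalized to DMSO (0%) and 57.5 uM 5-azacytidine (100%).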

[2] = molecular target: Aldehyde dehydrogenase, mitochondrial (Homo sapiens) (UniProt P05091); assay: qHTS for Inhibitors of the Aldehyde Dehydrogenase Family (ALDH2) Primary screen (AID 2061308); note: nearly all actives have a fitted effect of over 55% in size
[3] = molecular target: Retinaldehyde dehydrogenase 3 (Homo sapiens) (UniProt P47895); assay: qHTS for Inhibitors of the Aldehyde Dehydrogenase Family (ALDH1A3) Primary screen (AID 2061315)

Chain of Cellular tumor antigen p53 (Homo sapiens) (P04637 whole entry, looked up): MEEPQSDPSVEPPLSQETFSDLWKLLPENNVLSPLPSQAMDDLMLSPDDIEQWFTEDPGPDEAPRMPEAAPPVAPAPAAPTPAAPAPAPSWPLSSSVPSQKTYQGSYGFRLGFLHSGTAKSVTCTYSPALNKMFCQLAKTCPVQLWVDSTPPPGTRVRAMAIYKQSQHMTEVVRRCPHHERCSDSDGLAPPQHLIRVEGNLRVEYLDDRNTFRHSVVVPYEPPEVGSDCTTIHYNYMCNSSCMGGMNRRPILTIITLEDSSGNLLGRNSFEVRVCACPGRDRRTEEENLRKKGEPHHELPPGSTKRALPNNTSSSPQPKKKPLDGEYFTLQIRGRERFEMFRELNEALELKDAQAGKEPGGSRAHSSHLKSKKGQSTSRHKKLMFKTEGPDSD

SMILES	activation [1]	Potency [2]	Potency [3]	Potency [1]
C=C1C(=O)O[C@H](CCC)[C@H]1C(=O)O	-1.67%	inactive	inactive	
Cn1nc(C(C)(C)C)cc1C(=O)N[C@@H](Cc1cccc(Cl)c1)C(=O)NCC#N	-7%	inactive	inactive	
OC(CN1CCN(c2cccc(Cl)c2)CC1)C(c1ccccc1)c1ccccc1 (centres undefined)	-15.1% and 17%	inactive	inactive	
CC(C)=CCC/C(C)=C/CO[C@@H]1O[C@H](CO[C@@H]2OC[C@](O)(CO)[C@H]2O)[C@@H](O)[C@H](O)[C@H]1O	2.29%	inactive	inactive	
C=C1CC/C=C(/C(=O)O)CCC2C1CC2(C)C (centres undefined)	-4.58%	inactive	inactive	
CCc1c(-c2ccccc2)c(-c2ccccc2)nn1-c1ccccc1-c1cccc(OCC(=O)O)c1	13%	inactive	inactive	
C=CC1C(OC2OC(CO)C(O)C(O)C2O)OC=C(C(=O)OC)C1CC(=O)OCC1C(C)C(O)CC1C(CO)COC(=O)CC1C(C(=O)O)=COC(OC2OC(CO)C(O)C(O)C2O)/C1=C\C (centres undefined)	-16%	inactive	inactive	
CC(C)(C)c1ccc(C(=O)Nc2cc(Cl)c(Br)cc2C(=O)O)cc1	-3.67%	inactive	inactive	
CC(=O)O[C@@H]1CC2C(C)(C)C(=O)C=C[C@]2(C)C2CC[C@]3(C)C(=CC(=O)[C@@H]3c3ccoc3)[C@@]21C (some centres undefined)	1.53%	inactive	inactive	
O=C(/C=C/c1ccc(O)cc1)OC[C@H]1O[C@@H](OC(=O)/C=C/c2ccccc2)[C@H](O)[C@@H](O)[C@@H]1O	-1.53%	inactive	inactive	
CC(=O)C1=C(C)N(c2cccc(C(F)(F)F)c2)C(=O)N[C@H]1c1ccc(C#N)nc1	-3.67%	inactive	inactive	
CC(=O)OC1C(O)/C(C)=C\C2C(OC(=O)c3ccccc3)C(C)CC2(OC(C)=O)C(OC(C)=O)C(C)/C=C/C(C)(C)C1OC(C)=O (centres undefined)	-20.5%	inactive	inactive	
CC(C)(C)NC(=O)[C@H]1CC[C@H]2[C@@H]3CC[C@H]4NC(=O)CC[C@]4(C)[C@H]3CC[C@]12C	21.7%	inactive	inactive	
C/C(=C\CC[C@H](CO)[C@@H]1CC[C@]2(C)C3=C(CC[C@@]12C)[C@@]1(C)CCC(=O)C(C)(C)C1CC3)C(=O)O (some centres undefined)	-4.58%	inactive	inactive	
CC(C)c1ccc2c(c1)C(=O)CC1[C@@](C)(C(=O)O)CCC[C@]21C (some centres undefined)	-2.68%	inactive	inactive	
CC(NC(=O)C(O)C(C)C)C(=O)NC1C(=O)N(C)CCc2ccccc21 (centres undefined)	2.39%	inactive	inactive	
CC1=CC(=O)C2C(C)(C)CC(O)CC2(C)C1CO (centres undefined)	-17.6%	inactive	inactive	
CC1(C)C[C@H](O)C[C@@]2(C)OC(=O)C=C12	19.6%	inactive	inactive	
C=C1CCCC2(C)CC3(OC)OC(=O)C(C)=C3CC12 (centres undefined)	16.1%	inactive	inactive	
C=CC1(C)CC(O)C2(CCC3C(C)(C(=O)O)CCCC3(C)C2=O)C1 (centres undefined)	-2.29%	inactive	inactive	
C=C[C@]1(C)C[C@H](O)[C@@H]2[C@H](OC(=O)[C@@H]2C)C1/C(C)=C/O[C@@H]1O[C@H](CO)[C@@H](O)[C@H](O)[C@H]1O (some centres undefined)	-27.7%	inactive	inactive	
CN(C)C(=O)CNC(=O)Cc1ccccc1	5.02%	inactive	inactive	
C=CCC/C=C/C#CCCCCCCCC[C@H]1C(=O)O[C@H](C)[C@@H]1O	8.4%	inactive	inactive	
O=C(O)CCc1cccc(O[C@@H]2O[C@H](CO)[C@@H](O)[C@H](O)[C@H]2O)c1O	-6.87%	inactive	inactive	
N#CC1C(=O)Nc2scc(-c3ccc(-c4ccccc4O)cc3)c2C1=O (centres undefined)	17%	inactive	inactive	
CN1CCN(Cc2ccc(-c3cnc4[nH]cc(-c5ccc6[nH]ccc6c5)c4c3)cc2)CC1		inactive	inactive	23.9 µM (active)
O=C(O)c1cccc(-c2ccc(-c3cn(C(=O)N4CCCCC4Cc4ccccc4)nn3)cc2)c1 (centres undefined)	-9.67%	inactive	inactive	
CCCn1cc2c(nc(NC(=O)Nc3ccc(OC)cc3)n3nc(-c4ccco4)nc23)n1	9.07%	inactive	inactive	
